Screening data (PubChem)
Most compounds without a hit are left out; they make up all but 9.2% or so of the library.
HTT ATP protect: cytoprotection in Huntington HTT-Q103 PC12 cell model; PC12 HTT-Q103 induced, cytoprotection, ATP luminescence, 40 h; Potency, µM (doses to about 56.4 µM), inactives show cytoprotection (ATP increase), hits mostly activators; 230,000 compounds, 0.14% hits; active = well fitted curve in the direction sought with a large enough effect; inconclusive = small, poorly fitted or top-dose-only effect, or another doubt; inactive = no such curve, though single readings can be large; an effect the other way counts as inactive or inconclusive; also: % of control where 0% means no effect; nearly all actives have a fitted effect of over 45% in size
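Compounds added alongside 100 nM tebufenozide, which induces toxic Q103 huntingtin exon 1-GFP in stable PC12 cells; surviving cells quantified by luminescent ATP measurement. Medium: phenol red-free DMEM, 5% equine and 5% calf serum.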
LMNA splice mod: modulators of lamin A splicing | HeLa LMNA splicing GFP/RFP minigene ratio, 48 h | Potency, µM (doses to about 46.1 µM), for inactives: top-dose ratio change, negative = inhibition, most hits filed as inhibitors | 200,000 compounds, 0.01% hits | AID 1487; active = well fitted inhibition curve with a large enough effect in the signal ratio, with a control signal flat, not every such curve was filed as active; inconclusive = small, poorly fitted or top-dose-only effect, or effect the other way, or a change in a side signal; the % refers to the signal ratio; also: % is scaled to controls: 0 for no effect and ±100 for the full control effect
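Read-out is the ratio of GFP to DsRed2 object intensity, acquired by 488 nm laser-scanning cytometry on HeLa lamin A-EGFP minigene reporter cells. Compound incubation 48 hrs at 37 °C in Opti-MEM with 2% FBS; DMSO 0.5% final.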
KDM4E inh: inhibitors of human JMJD2E histone demethylase | AID 2147 | 230,000 compounds, 1.6% hits | JMJD2E catalytic domain, FDH-coupled NADH fluorescence (FDH is formaldehyde dehydrogenase) | Potency, µM (titrated, usually from 57.1 µM), inactives show at the top dose activity change, negative = inhibition, most hits filed as inhibitors | B2RXH2;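 also: 0% = wells with enzyme and -100% = buffer wells without enzyme; nearly all actives have a fitted effect of over 50% in size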
Target sequence (B2RXH2 1-337 limits assumed): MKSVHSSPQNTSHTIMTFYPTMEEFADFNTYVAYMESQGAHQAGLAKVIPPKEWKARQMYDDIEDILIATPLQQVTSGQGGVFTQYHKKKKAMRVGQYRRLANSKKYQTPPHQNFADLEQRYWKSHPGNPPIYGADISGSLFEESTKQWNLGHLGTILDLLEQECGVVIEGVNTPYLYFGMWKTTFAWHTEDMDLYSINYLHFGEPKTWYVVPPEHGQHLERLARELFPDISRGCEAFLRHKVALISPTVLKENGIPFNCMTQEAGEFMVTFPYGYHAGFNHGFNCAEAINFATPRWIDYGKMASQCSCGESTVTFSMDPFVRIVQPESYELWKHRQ
ALDH1A1 inh: ALDH1A1 (human) enzyme inhibition; P00352; Purified ALDH1A1, NADH fluorescence, propionaldehyde substrate; Potency, µM (doses to about 75.3 µM), for the others: at the highest dose activity, negative = inhibition, usual class: inhibitors; 220,000 compounds, 7.3% hits; AID 1030;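 also: plate controls were no enzyme wells and a reference inhibitor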
HPGD inh: HPGD (human) dehydrogenase inhibition. P15428. purified HPGD, NADH fluorescence kinetic, PGE2 substrate. Potency, µM, for the others: top-dose activity change, negative = inhibition, most hits filed as inhibitors. 150,000 compounds, 4.3% hits. AID 894; also: % is scaled to controls: 0 for no effect and ±100 for the full control effect
Target sequence (P15428 whole entry, looked up): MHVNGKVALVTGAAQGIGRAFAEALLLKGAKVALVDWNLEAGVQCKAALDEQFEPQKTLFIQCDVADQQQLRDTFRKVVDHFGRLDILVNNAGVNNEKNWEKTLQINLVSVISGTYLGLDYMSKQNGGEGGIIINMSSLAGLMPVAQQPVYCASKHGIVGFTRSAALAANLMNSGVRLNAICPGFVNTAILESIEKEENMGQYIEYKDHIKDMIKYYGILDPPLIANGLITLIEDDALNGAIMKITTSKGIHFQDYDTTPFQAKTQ
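20 nM HPGD preincubated 15 min at room temperature with compound in 50 mM Tris-HCl pH 8, 0.01% Tween 20. Started with 1 mM NAD+ and 30 uM prostaglandin E2; NADH fluorescence (360/450 nm) read 5 times over 30-s intervals, last minus first.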
HttQ103 aggreg: reduces HttQ103-GFP aggregates in PC12 cells. PC12 HttQ103-GFP aggregates, Acumen cytometry, 40 h. AID 1688. Potency, µM (highest dose often 46.1 µM), inactives show top-dose activity change, negative = inhibition, most hits filed as inhibitors. 220,000 compounds, 1.1% hits; active = well fitted curve in the direction sought with a large enough effect; inconclusive = small, poorly fitted or top-dose-only effect, or another doubt; inactive = no such curve, though single readings can be large; an effect the other way counts as inactive or inconclusive; also: % is scaled to controls: 0 for no effect and ±100 for the full control effect; nearly all actives have a fitted effect of over 60% in size
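PC12 cells with ecdysone-inducible HTT exon1 Q103-GFP, induced by 100 nM tebufenozide, given compounds in a concentration series. GFP aggregates (1–25 um, 6 SD above background) counted in lysates by laser-scanning cytometry, 488 nm excitation.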
* hit, by the source's call; ? = inconclusive; nt = no result given; ! = a repeat was not active; [ ] = dose if it differs, or a comment. Unless noted, calls follow the shape of the dose curve; as a rule, active = well fitted inhibition curve with a large enough effect (not every such curve was filed as active); inconclusive = small, poorly fitted or top-dose-only effect, or another doubt; inactive = no such curve, though single readings can be large or run the other way. Potency is read from the fitted curve at half-maximal effect.

SMILES	HTT ATP protect	LMNA splice mod	KDM4E inh	ALDH1A1 inh	HPGD inh	HttQ103 aggreg
Cc1cc(C)n2c(SCC(=O)Nc3ccc(F)cc3F)nnc2n1	-31%	?	?	?	nt	4%
Cc1c(C(=O)N2CCCCCC2)nnn1-c1nonc1N	2%	-4%	-2%	11µM*	32µM*	-5%
Cc1c(C(=O)Nc2ccc3c(c2)OCCO3)sc2nc(-c3ccccc3)cn12	25%[10 µM]	?	?	-9%	-11%	16µM*
C=CCn1c(-c2ccco2)n[nH]c1=S	-5%	6%	?	?	-25%	5%
C/C(CC(=O)N1CCN(C=O)CC1)=N\NC(=O)c1ccc([N+](=O)[O-])cc1	-7%[10 µM]	?	-10%	?	nt	-22%[9.22 µM]
O=C(O)CC1NC(=O)N(C2CCCCC2)C1=O (stereo not given)	-31%	17%[46 µM]	1%	13%	nt	-13%
CCOC(=O)c1c(NC(C)=O)sc2c1CCC(C=O)=C2Sc1ccccc1	35%	-15%	-7%	5µM*	35µM*	-30%
COc1ccccc1CNC(=O)c1cccc(-c2ccccc2OC)n1	-67%	nt	nt	32µM*	7.9µM*	nt
C=CC1=C(C)C2=Cc3c(C=C)c(C)c4[n]3[Sn+2][n]3c(c(C)c(CCC(=O)O)c3=CC3=NC(=C4)C(C)=C3CCC(=O)O)=CC1=N2	2%	nt	?	?	-19%	nt
O=C1c2ccccc2C(=O)c2c1ccc(N1C(=O)c3ccccc3C1=O)c2-c1c(N2C(=O)c3ccccc3C2=O)ccc2c1C(=O)c1ccccc1C2=O	-7%[10 µM]	nt	nt	nt	nt	nt
O=C(Nc1ccc(Br)cc1)Nc1nc2c(s1)CCCCCC2	nt	-1%[46 µM]	nt	nt	nt	nt
CCN1CCc2c(sc(NC(=S)NC(=O)c3ccc(Cl)cc3)c2C(N)=O)C1	13%[10 µM]	nt	0%	10µM*	nt	17%[9.22 µM]
O=C(NC(Cc1c[nH]c2ccccc12)c1nnc2n1CCCCC2)c1ccccc1Cl (stereo not given)	-2%	12%	3%	-3%	25µM*	?
COc1ccc(Oc2ncc3nc(C)c(=O)n(CCc4ccccc4)c3n2)cc1	-5%	nt	nt	0.22µM*	-5%	nt
CCCCC1OC23CCCCC2C(C#N)(C(=N)O3)C1(C#N)C#N (stereo not given)	5%	-1%	?	?	?	18%
O=C(c1ccc(F)cc1)N1CCN(CCc2ccncc2)CC1	nt	-2%[46 µM]	nt	nt	nt	nt
O=C1OC(/C=C/c2ccccc2)=NC/1=C/C=C/c1ccccc1	10%[10 µM]	1%	-9%	?	-17%	18%
CC(=O)OC[C@@H]1O[C@@H](O/N=C2/C[C@@H](O)[C@@H](O)[C@@H]3[C@@H]4C(=O)N(C(C)(C)C)C(=O)[C@H]4CC[C@@H]23)[C@H](OC(C)=O)[C@H](OC(C)=O)[C@@H]1OC(C)=O	-24%[10 µM]	nt	nt	4%[13.5 µM]	nt	nt
COc1ccc(-c2ccccc2C2NC(C(=O)O)CCC2C)cc1 (stereo not given)	-3%[10 µM]	nt	nt	12%[13.5 µM]	nt	nt
Cc1nn(C)c(C)c1S(=O)(=O)NC1CCCc2ccccc21 (stereo not given)	-2%	-3%	0%	4%	-8%	2%
Cc1ccc(OCCCN2C(=O)C(=O)c3cc(C)ccc32)cc1	21%[10 µM]	nt	8%	0.1µM*	nt	-4%[9.22 µM]
N#C/C(=C\c1cn[nH]c1-c1ccc(Cl)cc1)C(=O)NCc1ccccc1	-22%	2%	0%	22µM*	?	-14%
O=C1/C(=C/c2ccccc2)CCCc2ccccc21	1%[10 µM]	-7%	3%	-9%	-1%	5%
O=C(/C=C/c1ccccc1Cl)Nc1ccccc1	16%[10 µM]	nt	-2%	nt	nt	-23%[9.22 µM]
C(=Nc1cnc2ccccc2c1)c1ccc2ccccc2n1	1%[10 µM]	nt	nt	?	?	nt
SMILES	HTT ATP protect	LMNA splice mod	KDM4E inh	ALDH1A1 inh	HPGD inh	HttQ103 aggreg
COc1ccc(NC(=S)NC(NC(=O)c2ccc(Cl)cc2Cl)C(Cl)(Cl)Cl)c([N+](=O)[O-])c1 (stereo not given)	0%	?	0%	22µM*	-18%	?
CCOc1ccccc1NC(=S)NCc1ccco1	24%[10 µM]	-3%	5%	28µM*	-19%	30%
O=C(CC1NCCC[C@H]1O)Cn1cnc2cc(Br)c(Cl)cc2c1=O (stereo not given in full)	-1%	nt	nt	nt	nt	20%
COc1ccccc1N1CCN(C(c2cc3ccc(C)cc3[nH]c2=O)c2nnnn2C2CCCC2)CC1 (stereo not given)	-32%	5%	?	25µM*	-15%	6%
O=C(NC(=S)Nc1cccc2[nH]ncc12)c1ccccc1	-9%	nt	-1%	?	nt	10µM*
O=C1c2cccnc2C(O)N1Cc1ccco1 (stereo not given)	-17%[10 µM]	-5%	-5%	20µM*	5%	-16%
CCOC(=O)N1CCN(c2c(NCc3cccs3)c(=O)c2=O)CC1	-31%	-25%	-3%	?	28µM*	3%
Oc1ccc(CN2CCCc3ccccc32)c2cccnc12	28%[10 µM]	?	8.9µM*	10µM*	-9%	?
COc1ccc(CNC(=S)N/N=C/c2ccc(OC)c(OC)c2)cc1	-28%	?	-12%	?	22µM*	?
Cc1nc(N2CCC(C)CC2)c2c(C)c(C(=O)O)sc2n1	-15%[1.9 µM]	17%	-1%	-7%	20µM*	?
CN(Cc1nc(-c2cccnc2)no1)S(=O)(=O)c1ccc(Br)cc1	-18%[10 µM]	-10%	-2%	4%	?	22µM*
CCCCCn1c(=O)[nH]c2cc(C(=O)NCc3ccccn3)ccc2c1=O	-24%	-12%[46 µM]	?	13µM*	nt	14%
Cc1cc(/C=N\NC(=O)COc2cccc3cccnc23)c(C)n1-c1ccc(Br)cc1	-5%[10 µM]	?	?	?	-3%	4%
COc1ccc2c(c1)O[C@@H](c1cccc(C(F)(F)F)c1)[C@H](OC(=O)NC1CCCC1)C2=O	?	nt	7%	-7%	-12%	nt
CCOC(=O)c1cc2n(c1/N=C/N(C)C)-c1ccccc1C2=O	-8%[10 µM]	16%	?	18µM*	-14%	4%
